High-throughput results deposited in PubChem by National Center for Advancing Translational Sciences (NCATS).
ELG1 DNA repair: blocks ELG1-dependent DNA repair in HEK293T cells; HEK293T ELG1-luciferase reporter, luminescence, 16 h; DNA damage induced by 5-fluorouridine; actives 2.3% (n = 330,000); Potency, µM (series often up to 46.1 µM), hits mostly inhibitors; also: nearly all actives have a fitted effect of over 55% in size
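DMSO vehicle served as the neutral condition. Each well held 2,000 cells given 5-fluorouridine plus compound; after 16 hr at 37 °C/5% CO2, ONE-Glo was added and luciferase measured 30 min later.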
Nrf2 activator: Nrf2 pathway activation; AID 624171; AREc32 ARE-luciferase reporter (MCF7-derived line), luminescence, 24 h; Potency, µM (doses to about 46.1 µM), actives largely listed as activators; actives 0.31% (n = 410,000); also: nearly all actives have a fitted effect of over 65% in size
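Each well held 1000 AREc32 cells, which were incubated with compound for 24 hr at 37 deg C after overnight attachment, and ARE reporter activity was quantified by firefly luciferase luminescence.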
IL-2 act: activates IL-2 in a cell-based reporter assay | IL-2 activation reporter assay, cell-based qHTS; stimulated with anti-CD3/CD4/CD28 beads; in transgenic mouse T cells | activation, % (series mostly up to about 46 µM) | actives 0.065% (n = 360,000) | AID 652025; in the data active = activation above about 50%; inconclusive = mostly about 30% to 49%
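First, unstimulated transgenic mouse T cells were exposed to compound for 60 min. Next, anti-CD3/anti-CD4-coated beads with anti-CD28 were added. Finally, after 18 h at 37 degrees C, EGFP and DsRed were imaged.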
BRCA1 expr up: activators of BRCA1 expression. MCF7-BRCA1-FFLuc reporter, luminescence, 48 h; response scale: scaled: vehicle 0%, 10 µM genistein 100%. Potency, µM (series often up to 46.1 µM), usual class: activators. actives 1.1% (n = 380,000). AID 624202; also: nearly all actives have a fitted effect of over 80% in size
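48 h compound treatment of MCF7-BRCA1-FFLuc cells (phenol-red free MEM, 37 °C), then 15 min with luciferase substrate and luminescence imaging.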
A number is an active result; i = inactive; ? = inconclusive; nt = no result given; [ ] = dose if it differs, or a comment. A selection: hits, their analogues and other compounds. The true share with any hit is near 3.1%. Unless noted, calls follow the shape of the dose curve; as a rule, active = well fitted curve in the direction sought with a large enough effect; inconclusive = small, poorly fitted or top-dose-only effect, or another doubt; inactive = no such curve, though single readings can be large; an effect the other way counts as inactive or inconclusive.

SMILES	ELG1 DNA repair	Nrf2 activator	IL-2 act	BRCA1 expr up
O=C(CSc1nc2ccccc2nc1SCC(=O)N1CCCCC1)N1CCCCC1	16µM	i	i	i
CCOC(=O)c1[nH]c(C)c(C(=O)OCC(=O)NCc2ccc(OC)c(OC)c2)c1C	11µM	i	i	i
CC(C)(C)c1ccc(C(=O)Nc2ccc(C(=O)NCc3cccnc3)cc2)cc1	0.52µM	i	i	i
CC1=CC(C)C(C[N+]2(C)CCCCC2)C(C)C1 (centres undefined)	i	i	i	i
O=C(NC(=O)c1ccc(Cl)cc1)OC1CCCCC1	?	i	i	13µM
Nc1nnc(-c2ccccc2F)s1	?	i	i	i
CCCOc1ccc(OC(=O)c2cn(-c3ccc(OC)cc3)c(=O)c3ccccc23)cc1	nt	i	nt	nt
COC(=O)[C@@H]1Cc2c([nH]c3ccccc23)C(C)(C)N1C(=O)CCl	?	10µM	i	i
CC(C)(O)C#Cc1ccc(C(=O)NCCC(=O)O)s1	i	i	i	i
Cc1cc(-c2ccccc2)nc(N2CCC(C(=O)NC(C)C)CC2)n1	i	i	i	2µM
CCOc1ccc(N(C)S(=O)(=O)c2ccc3c(c2)C(C)(C)C(=O)N3C)cc1	nt	i	nt	i
Cc1cc(C)n(-c2ccc(C(=O)Nc3ccc(S(=O)(=O)N(C)C)cc3)cc2)n1	?	i	i	i
CC(C)CCNC(=O)C1CCN(c2nc3ccccc3o2)CC1	?	i	i	i
O=C(O)c1cc(-c2ccco2)nc2ccccc12	i	i	i	i
CC1CCN(C(=O)c2scc3c2OCCO3)CC1	18.4µM	i	i	i
C=CCn1c2ccccc2c(=O)c2cc(C#Cc3ccccn3)ccc21	?	i	i	8.9µM
Cc1nc(N2CCN(c3ccccn3)CC2)c2c(C)c(C(=O)N3CCN(c4cccc(Cl)c4)CC3)sc2n1	12µM	i	i	i
O=C(NCCc1csc(-c2ccccc2)n1)c1c(F)cccc1Cl	18.3µM	i	i	i
O=C1/C(=C/Nc2ccc3c(c2)OCO3)CCc2ccccc21	?	i	i	?
COc1ccc(Br)cc1CNC(=O)CN1C(=O)CSc2ccc(S(=O)(=O)N3CCOCC3)cc21	nt	i	nt	nt
C[C@H](CO)N1C[C@H](C)[C@@H](CN(C)C(=O)Nc2ccc3c(c2)OCO3)Oc2c(NC(=O)Nc3ccc(C(F)(F)F)cc3)cccc2C1=O	10µM	i	i	i
CC(=O)c1ccc(NC(=S)Nc2ccc(N3CCOCC3)cc2)cc1	i	i	i	i
CCn1cc(C(=O)NCc2cccc(F)c2)c(=O)c2cc(F)c(N3CCN(C(=O)c4ccco4)CC3)cc21	13µM	i	i	i
Cc1ccc(CN2CCC(CNC(=O)Nc3c(C)cccc3C)C2)cc1 (centres undefined)	nt	i	nt	i
CCC(=O)NCCc1sc2nc(-c3ccc(OC)cc3)nn2c1C	nt	i	nt	5µM
SMILES	ELG1 DNA repair	Nrf2 activator	IL-2 act	BRCA1 expr up
Cc1ccc(C)c(S(=O)(=O)/N=C2\C=C(NS(=O)(=O)c3ccccc3)C(=O)c3ccccc32)c1	23µM	i	i	i
CC1CCC(C(C)C)C(OC(=O)Cn2c(-c3ccccc3)[n+](C)c3ccccc32)C1 (centres undefined)	6.5µM	i	i	i
Cc1cnc(C)c(Nc2nc(C(N)Cc3ccc(Cl)cc3)cs2)n1 (centres undefined)	nt	i	i	i
COc1ccc(CNC[C@H]2O[C@@H](n3ccc(=O)[nH]c3=O)[C@H](O)[C@@H]2O)cc1	nt	i	i	i
Cc1nn(C)c(C)c1CNC(=O)Nc1ccc(Cl)cc1	?	i	i	6.3µM
CC(C)N1C(=O)/C(=C/c2nc3ccccc3c(=O)n2-c2ccccc2)c2ccccc21	21µM	?	i	i
COc1ccc(NC(=O)C2CCCN2S(=O)(=O)c2ccc3c(c2)CCCC(=O)N3)cc1Cl (centres undefined)	nt	i	nt	i
Cc1nn2c3c(cnc2c1-c1ccccc1)C(=O)CC(c1ccccc1)C3 (centres undefined)	i	i	i	i
Cc1cc(C)n2nc(CNC(=O)c3ccc(Cl)cc3)nc2n1	nt	i	nt	nt
CCn1cc(C(=O)N(C)c2ccc(OC)cc2OC)c2cc(OC)c(OC)cc2c1=O	15µM	i	i	i
COc1ccc(NC(=O)CCCSc2nc(-c3ccco3)cc(C(F)(F)F)n2)cc1OC	21µM	i	i	i
CCCC[n+]1ccn(C2=C([O-])c3ccccc3C(=O)/C2=N\S(=O)(=O)c2ccccc2)c1	?	i	i	i
Cc1cccc(C)c1NC(=O)C(c1ccnc2ccccc12)N1CCN(CCN(C)C)CC1 (centres undefined)	nt	nt	i	nt
